Measurements from PubChem BioAssay (NCATS).
Records with an inconclusive call do not appear. Active and inactive are the calls of the source.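 Rule for the calls, unless noted: active = compounds whose dose series gives a full or clear partial fitted curve of increased nuclear translocation; inconclusive = weak partial curve or effect only at the top dose; inactive = no dose-dependent translocation response.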

Test system: not listed separately
Experiment: Stat Signaling Pathway (AID 446; active = well fitted curve in either direction with a large enough effect, not every such curve was filed as active;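 note: ME-180 cervical cancer cells given 40 pM IL-6 alongside compound; SIE-controlled beta-lactamase reporter measured as 460/530 nm FRET emission ratio; % is set by controls: 0 for no effect and ±100 for the full control effect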)
Conditions: ME-180 SIE beta-lactamase reporter, IL-6 stimulated, 5 h; at 17.2 µM (top of the series) unless noted
Method in brief: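 ME-180 cells carrying a SIE-driven beta-lactamase reporter are stimulated with 40 pM IL-6 for 5 h at 37C in the presence of compound. The 460/530 nm FRET substrate ratio is read after 2.5 h at RT. Data are normalised to 300 pM IL-6 and to 125 nM JAK inhibitor controls.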

activity, negative = inhibition, inactive:
CNc1oc(-c2ccccc2Cl)nc1C#N -0.918%
COC(=O)C1=C(C)NC(C)=C(C(=O)OCCN(C)Cc2ccccc2)[C@@H]1c1cccc([N+](=O)[O-])c1 -11.8% [at 38 µM]
N#CC1=C(SCC(=O)c2ccccc2)NC2=C(C(=O)CCC2)C1c1ccco1 (stereo not drawn) -23.9%
Cc1ccc(S(=O)(=O)c2cc3c(=O)n4ccccc4nc3n(C)c2=N)cc1 26.2%

Target: Glucocorticoid receptor (Homo sapiens) (UniProt P04150)
Sequence (P04150 whole entry, looked up): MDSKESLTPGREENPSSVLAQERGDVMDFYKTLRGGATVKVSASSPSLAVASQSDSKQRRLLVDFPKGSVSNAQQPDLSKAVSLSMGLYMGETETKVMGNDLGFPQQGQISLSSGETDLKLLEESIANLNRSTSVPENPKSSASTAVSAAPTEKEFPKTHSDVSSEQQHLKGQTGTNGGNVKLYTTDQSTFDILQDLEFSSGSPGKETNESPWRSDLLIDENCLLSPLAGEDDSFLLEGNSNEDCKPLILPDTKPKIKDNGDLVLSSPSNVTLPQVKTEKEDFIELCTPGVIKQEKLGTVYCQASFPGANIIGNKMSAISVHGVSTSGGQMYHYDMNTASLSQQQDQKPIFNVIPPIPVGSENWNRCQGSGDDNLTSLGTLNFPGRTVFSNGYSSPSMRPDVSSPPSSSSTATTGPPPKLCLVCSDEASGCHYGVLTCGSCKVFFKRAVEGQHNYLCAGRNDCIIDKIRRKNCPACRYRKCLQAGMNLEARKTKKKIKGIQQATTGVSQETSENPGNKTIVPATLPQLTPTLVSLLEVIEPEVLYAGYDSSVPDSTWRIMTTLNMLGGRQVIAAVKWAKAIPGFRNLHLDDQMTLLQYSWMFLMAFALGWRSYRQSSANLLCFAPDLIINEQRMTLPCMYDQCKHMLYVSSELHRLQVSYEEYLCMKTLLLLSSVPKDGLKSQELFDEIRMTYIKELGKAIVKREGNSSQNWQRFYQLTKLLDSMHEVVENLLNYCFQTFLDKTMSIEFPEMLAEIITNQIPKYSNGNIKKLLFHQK
Experiment: GR-GFP Redistribution (AID 450); note: potency is the fitted concentration of half-maximal effect
Conditions: U2OS GR-GFP nuclear translocation, laser cytometry, 2 h; series mostly up to 20.6 µM

Potency, inactive:
Cn1c(N2CCN(c3ccccn3)CC2)nc2c1c(=O)n(Cc1ccc(Cl)cc1)c(=O)n2C > 20.6 µM
Cn1c(NCc2ccccc2)nc2c1c(=O)n(Cc1ccc(Br)cc1)c(=O)n2C > 20.6 µM
CNc1oc(-c2ccccc2Cl)nc1C#N > 20.6 µM
CN1CCc2c(sc3ncn4nc(-c5ccccc5O)nc4c23)C1 > 20.6 µM
Cc1ccc2[nH]c3c(N4CCN(Cc5ccc6c(c5)OCO6)CC4)ncnc3c2c1 > 20.6 µM
COc1cccc(C(=O)Nc2ccc(-c3nnc(-c4ccco4)o3)cc2)c1 > 20.6 µM
COc1ccc(-c2nn(C)c(=O)c3ccccc23)cc1NS(C)(=O)=O > 20.6 µM
O=c1c(-c2ccc3c(c2)OCCO3)c(C(F)(F)F)oc2cc(O)cc(O)c12 > 20.6 µM
COC(=O)C1=C(C)NC(C)=C(C(=O)OCCN(C)Cc2ccccc2)[C@@H]1c1cccc([N+](=O)[O-])c1 > 46 µM
COc1ccc2[nH]c3c(N4CCN(Cc5ccc6c(c5)OCO6)CC4)ncnc3c2c1 > 20.6 µM
O=C1CC(N(O)C2CC(=O)N(Cc3ccccc3)C2=O)C(=O)N1Cc1ccccc1 (stereo not drawn) > 20.6 µM
OC1(c2cccc(C(F)(F)F)c2)CCN(c2ncnc3c2[nH]c2ccccc23)CC1 > 20.6 µM
COc1cccc(-c2nc(NC(C)C)c3ccccc3n2)c1O > 20.6 µM
Cc1oc2cc(O)cc(C)c2c(=O)c1-c1cnn(-c2ccccc2)c1 > 20.6 µM
CSc1nc(N)nc(SCC(=O)C23CC4CC(CC(C4)C2)C3)c1C#N > 20.6 µM
CCc1cc2c(=O)c(-c3nc4ccccc4[nH]3)coc2cc1OC(=O)N1CCOCC1 > 20.6 µM
CCC(=O)Oc1oc(-c2ccccc2)nc1C=Nc1ccccc1OC > 20.6 µM
N#C/C(=C\N1CCN(Cc2ccc3c(c2)OCO3)CC1)c1nc2ccccc2s1 > 20.6 µM
O=C(NCc1ccccn1)c1coc(=O)c(Br)c1 > 20.6 µM
COc1ccc(CNc2oc(COc3ccccc3Cl)nc2C#N)cc1 > 20.6 µM
COc1cccc(-c2nnc3sc(-c4cccs4)nn23)c1 > 20.6 µM
c1ccc2c(c1)CCN(c1ncnc3c1[nH]c1ccccc13)C2 > 20.6 µM
Fc1ccc2[nH]c3c(N4CCN(Cc5ccc6c(c5)OCO6)CC4)ncnc3c2c1 > 20.6 µM
N#CC1=C(SCC(=O)c2ccccc2)NC2=C(C(=O)CCC2)C1c1ccco1 (stereo not drawn) > 20.6 µM
N#Cc1nc(-c2ccccc2Cl)oc1N1CCCCC1 > 20.6 µM
Cc1ccc(S(=O)(=O)c2cc3c(=O)n4ccccc4nc3n(C)c2=N)cc1 > 20.6 µM
CC1(C)Cc2c(C#N)c(N3CCN(C(=O)c4ccco4)CC3)nc(Cc3ccccc3)c2CO1 > 20.6 µM
COc1ccc(C(=O)c2sc(NC(C)C)nc2N)cc1OC > 20.6 µM
Cc1ccc(-n2ncc3c(N4CCN(c5ccccc5)CC4)ncnc32)c(C)c1 > 20.6 µM
COC(=O)c1ccc(C2/C(=C(\O)c3ccc(OC)c(C)c3)C(=O)C(=O)N2c2cc(C)on2)cc1 (stereo not drawn) > 20.6 µM
Cc1csc(NC(=O)CSc2nsc(SCC(=O)Nc3nc(C)cs3)c2C#N)n1 > 20.6 µM
CCCCN(CCCC)c1nc2ccccc2nc1C(C#N)C(=O)NCCCOC (stereo not drawn) > 20.6 µM
COc1ccccc1N=Cc1nc(-c2ccccc2)oc1OC(C)=O > 20.6 µM
N#Cc1c(N)nc(SCc2ccccn2)c(C#N)c1-c1cccs1 > 20.6 µM
